TDP1 cell CPT: DT40-hTDP1 cell growth loss with CPT; chicken DT40 Tdp1-/-;hTDP1 cells + 20 nM CPT, ATP luminescence, 48 h; Potency, µM (series often up to 46.2 µM), inactives show at the top dose activity change, negative = growth inhibition, actives largely listed as inhibitors; 420,000 compounds, 12% hits; also: potency is read from the fitted curve at half-maximal effect; % is scaled to controls: 0 for no effect and ±100 for the full control effect; nearly all actives have a fitted effect of over 55% in size
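Chicken DT40 Tdp1-/- cells stably complemented with human TDP1 were seeded at 400 cells/well in medium containing 20 nM camptothecin, exposed to pin-transferred compounds, and grown at 37 °C for at least 48 hr. Viability was read as ATP luminescence.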
BCR signal inh: chronic active BCR signaling inhibition; Potency, µM (titrated, usually from 46.1 µM), without a hit: top-dose activity change, negative = inhibition, usual class: inhibitors; AID 493014; ABC-DLBCL IkBa-CBG/CBR reporter, luminescence ratio, 4 h; 340,000 compounds, 0.05% hits; active = well fitted inhibition curve with a large enough effect in the signal ratio, with a control signal flat, not every such curve was filed as active; inconclusive = small, poorly fitted or top-dose-only effect, or effect the other way, or a change in a side signal; the % refers to the signal ratio;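 also: potency is read from the fitted curve at half-maximal effect; plate controls were basal doxycycline-induced cells for no effect and cells given 10 µM MG132 for full effect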
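TMD8 human ABC-DLBCL cells with doxycycline-inducible IκBα–green luciferase fusion and unfused red luciferase, in 0.5% FBS medium; compounds up to 46 uM, 4 h at 37C. Green/red luminescence ratio, filter-overlap corrected, fitted to concentration-response curves.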
SW480 rereplic: inducers of DNA re-replication in SW480 colon cancer cells. SW480 DNA re-replication, Hoechst DNA content imaging, 48 h. Potency, µM (highest dose often 46.1 µM), without a hit: top-dose re-replication activation, hits mostly activators. 340,000 compounds, 1.8% hits; also: potency is read from the fitted curve at half-maximal effect; % of control where 0% means no effect; nearly all actives have a fitted effect of over 55% in size
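Quantitative HTS format with DMSO vehicle controls; 48 hr drug incubation at 37 C, then 40 min Hoechst staining and scanning imager measurement at 405 nm excitation.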
TDP1 cell noCPT: qHTS for Inhibitors of human tyrosyl-DNA phosphodiesterase 1 (TDP1): qHTS in cells in absence of CPT; DT40 Tdp1-/- hTDP1 cells, no CPT, ATP luminescence, 48 h; Potency, µM (doses to about 46.2 µM), without a hit: at the highest dose activity change, negative = growth inhibition, actives largely listed as inhibitors; 420,000 compounds, 15% hits; also: potency is read from the fitted curve at half-maximal effect; % is scaled to controls: 0 for no effect and ±100 for the full control effect; nearly all actives have a fitted effect of over 55% in size
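Chicken DT40 Tdp1-/- cells stably complemented with human TDP1 were seeded at 400 cells/well with DMSO in place of 20 nM camptothecin. After compound pinning, cells grew at least 48 hr at 37 °C; viability read by CellTiter-Glo luminescence.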
IL1B secr inh: inhibitors of inflammasome signaling (IL-1 beta secretion); AID 743279; 360,000 compounds, 4.7% hits; THP-1 LPS/ATP IL-1B secretion, AlphaLISA, 16 h; hits give low values; activity change, % at 57.5 µM; in the data active = activity change below about -50%; inconclusive = mostly about -30% to -49%; also: % is scaled to controls: 0 for no effect and ±100 for the full control effect
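THP-1 cells pretreated 1 hr with compounds (up to 57.5 uM final), then stimulated with LPS (250 ng/mL final) plus ATP (1.25 mM final); secreted IL-1B measured by AlphaLISA after 16 hr, decreased signal indicating inhibition.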
MCF10A rereplic: DNA re-replication induction in MCF 10a cells | MCF 10A DNA re-replication, Hoechst nuclear intensity, 48 h | Potency, µM (highest dose often 46.1 µM), inactives show top-dose activity, positive = re-replication, actives largely listed as activators | 350,000 compounds, 2.9% hits | AID 624296; also: potency is read from the fitted curve at half-maximal effect; % of control where 0% means no effect; nearly all actives have a fitted effect of over 50% in size
Starred values were filed as active, the others as inactive. A selection: hits, their analogues and other compounds. The true share with any hit is near 19%. Unless noted, calls follow the shape of the dose curve; as a rule, active = well fitted curve in the direction sought with a large enough effect; inconclusive = small, poorly fitted or top-dose-only effect, or another doubt; inactive = no such curve, though single readings can be large; an effect the other way counts as inactive or inconclusive.

Results for N#CCCn1c(SCC(=O)c2c[nH]c3ccccc23)nc2ccccc21 ?
TDP1 cell CPT: 23.1µM*; BCR signal inh: inconclusive; SW480 rereplic: -7.1%; TDP1 cell noCPT: 18.4µM*; IL1B secr inh: -12.7; MCF10A rereplic: 5.6%

What do the screens show for `O=C1COc2ccc(N3C(=O)c4ccccc4C3=O)cc2N1`?
BCR signal inh: -0.9%

How did CCC1C(=O)C[C@H]2CCN3C(=O)CCCC1C23 (some centres undefined) do in these assays?
TDP1 cell CPT: 0.0%; BCR signal inh: inconclusive; SW480 rereplic: 2.7%; TDP1 cell noCPT: 8.7%; IL1B secr inh: 10.5; MCF10A rereplic: 2.2%

How did Cn1nc(C(F)(F)F)c2cc(NC(=O)OCc3ccc(C(C)(C)C)cc3)sc21 do in these assays?
TDP1 cell CPT: -16.9%; BCR signal inh: -5.1%; SW480 rereplic: 14.6%; TDP1 cell noCPT: -23.8%; IL1B secr inh: -87.1*; MCF10A rereplic: 14.6µM*

What do the screens show for `Cc1cnc(NC(=O)CSc2ncc(-c3ccccc3)n2Cc2ccco2)s1`?
TDP1 cell CPT: 18.4µM*; BCR signal inh: inconclusive; SW480 rereplic: 2.4%; TDP1 cell noCPT: inconclusive; IL1B secr inh: -12.4; MCF10A rereplic: inconclusive

Results for Fc1ccc(NC(=S)N2CCc3ccccc32)cc1 ?
TDP1 cell CPT: 6.0%; BCR signal inh: -2.1%; SW480 rereplic: -2.6%; TDP1 cell noCPT: -11.5%; IL1B secr inh: 14.7; MCF10A rereplic: 1.7%

How did CCOC(=O)N1CCN(C(=O)/C=C/c2ccc(C(C)(C)C)cc2)CC1 do in these assays?
TDP1 cell CPT: inconclusive; BCR signal inh: inconclusive; SW480 rereplic: -7.0%; TDP1 cell noCPT: 16.4µM*; IL1B secr inh: inconclusive; MCF10A rereplic: 27.4%

What do the screens show for `Fc1ccc(-n2ncc3c(Nc4cccc(Cl)c4)ncnc32)cc1`?
TDP1 cell CPT: inconclusive; BCR signal inh: 11.3%; TDP1 cell noCPT: inconclusive

Results for NC(=O)NS(=O)(=O)c1ccc(N)cc1 ?
TDP1 cell CPT: -3.8%; SW480 rereplic: 4.5%; TDP1 cell noCPT: 2.1%; MCF10A rereplic: 8.7%

What do the screens show for `COc1ccc(S(=O)(=O)N2CCN(CC(=O)Nc3sccc3C(N)=O)CC2)cc1OC`?
TDP1 cell CPT: inconclusive; BCR signal inh: -4.3%; SW480 rereplic: -14.7%; TDP1 cell noCPT: 23.1µM*; IL1B secr inh: 30.9; MCF10A rereplic: 0.3%

Results for Cc1nn(C)c2c1c(C(F)(F)F)cc(=O)n2Cc1ccc(Br)cc1F ?
TDP1 cell CPT: -3.3%; TDP1 cell noCPT: 0.1%

Results for COc1cccc(NC(=O)CSc2nnc3c(n2)[nH]c2ccc(C)cc23)c1 ?
TDP1 cell CPT: -4.3%; BCR signal inh: -1.5%; SW480 rereplic: inconclusive; TDP1 cell noCPT: -13.8%; IL1B secr inh: -6.8; MCF10A rereplic: inconclusive

What do the screens show for `COC(=O)c1c(C)[nH]c(C(=O)COc2ccc3ccc(=O)oc3c2)c1C`?
TDP1 cell CPT: inconclusive; BCR signal inh: -6.3%; SW480 rereplic: -25.9%; TDP1 cell noCPT: 9.2µM*; IL1B secr inh: -0.4; MCF10A rereplic: inconclusive

What do the screens show for `S=C(N/N=C1\CCc2ccccc21)NC1CCCCC1`?
TDP1 cell CPT: inconclusive; BCR signal inh: -9.1%; SW480 rereplic: -10.4%; TDP1 cell noCPT: 23.1µM*; IL1B secr inh: 39.2; MCF10A rereplic: inconclusive

Results for Cc1cc(NC(=O)Nc2cc(C)nn2-c2ccccc2)n(-c2ccccc2)n1 ?
TDP1 cell CPT: -3.1%; BCR signal inh: inconclusive; SW480 rereplic: 6.2%; TDP1 cell noCPT: -2.7%; IL1B secr inh: 5.2; MCF10A rereplic: 7.1%

What do the screens show for `Cc1oc2c(cc(NS(=O)(=O)c3ccc(Cl)cc3)c3ccccc32)c1C(=O)O`?
TDP1 cell CPT: inconclusive; BCR signal inh: 12.4%; SW480 rereplic: -11.1%; TDP1 cell noCPT: -9.6%; IL1B secr inh: 36.0; MCF10A rereplic: inconclusive

Results for Cn1c(=O)oc2cc(S(=O)(=O)N3CCCC(C(=O)N4CC=C(c5ccccc5)CC4)C3)ccc21 (centres undefined) ?
BCR signal inh: -0.4%

How did Cc1ccc(NC(=O)C2CCCN2S(=O)(=O)c2ccc(-c3ccc(=O)[nH]n3)s2)c(C)c1 (centres undefined) do in these assays?
TDP1 cell CPT: -19.7%; BCR signal inh: 14.2%; SW480 rereplic: -2.5%; TDP1 cell noCPT: -20.7%; IL1B secr inh: -1.4; MCF10A rereplic: 0.2%

How did Cc1cc(N2CCCC2)ccc1/C=C1\NC(=S)N(C)C1=O do in these assays?
TDP1 cell CPT: 4.61µM*; BCR signal inh: inconclusive; SW480 rereplic: 33.8%; TDP1 cell noCPT: 3.26µM*; IL1B secr inh: -10.3; MCF10A rereplic: 17.0%

What do the screens show for `COc1ccc(C(C(=O)NC(C)(C)C)N(C(=O)CCC(=O)Nc2cc(C)on2)c2c(C)cccc2C)cc1` (centres undefined)?
TDP1 cell CPT: -15.6%; BCR signal inh: -7.5%; SW480 rereplic: -81.7%; TDP1 cell noCPT: -15.6%; IL1B secr inh: -8.1; MCF10A rereplic: -0.2%

What do the screens show for `CN(CC(=O)Nc1ccc(F)cc1)C(=O)c1ccc(OCc2cn3ccccc3n2)cc1`?
TDP1 cell CPT: inconclusive; BCR signal inh: inconclusive; SW480 rereplic: -3.1%; TDP1 cell noCPT: inconclusive; IL1B secr inh: 41.6; MCF10A rereplic: 0.0%

Results for CC(=O)NC(Cc1ccc(C)cc1)C(=O)NC1CCN(S(=O)(=O)c2ccccc2)CC1 (centres undefined) ?
TDP1 cell CPT: -2.1%; BCR signal inh: 0.7%; SW480 rereplic: inconclusive; TDP1 cell noCPT: 15.0%; IL1B secr inh: -9.4; MCF10A rereplic: 2.7%

What do the screens show for `CC(=O)Nc1nnc(SCC(=O)N2CCCc3ccccc32)s1`?
TDP1 cell CPT: 1.1%; BCR signal inh: 2.6%; SW480 rereplic: -10.5%; TDP1 cell noCPT: 0.0%; IL1B secr inh: 15.8; MCF10A rereplic: 1.84µM*

How did O=C(NC(c1cccnc1)c1ccc2c(c1)OCO2)C1CCN(CCOc2ccc(Cl)cc2Cl)CC1 (centres undefined) do in these assays?
TDP1 cell CPT: -44.9%; TDP1 cell noCPT: inconclusive; IL1B secr inh: -67.5*

From PubChem
